Measured values reported in PubChem BioAssay (Tox21).
Results filed as inconclusive are left out. Where a call stands in place of a potency, no number is given. Where a structure was tested more than once in an assay, its records may differ in their call. Calls of active or inactive are those of the source. The call rests on the fitted dose curve; in most records, active means well fitted activation curve with a large enough effect in the repeat runs; inconclusive means weak or mixed curves; inactive means flat fitted curve, though single readings scatter.

Assay: A CellTox Green Cytotoxicity Assay to monitor cytotoxicity in HEK293 cells - 32 hour (AID 1224881); further: nearly all actives have a fitted effect of over 40% in size
Conditions: CellTox Green fluorescence; series mostly up to 76.8 µM
Excerpt: National Center for Advancing Translational Sciences [NCATS]
NIH Chemical Genomics Center [NCGC]
U.S. Environmental Protection Agency [EPA]
National Institutes of Environmental Health Sciences [NIEHS]
National Toxicology Program [NTP]
Cell-based models are critical for drug discovery. Determining the natural cytotoxic effects resulting from test compounds is an essential research activity. A CellTox Green Cytotoxicity Assay to monitor cytotoxicity in real time of continues cell culture during 40 hours of the compound treatment was used to screen Tox21 10K library compounds in Hek293 cells. CellTox Green Cytotoxicity Assay is a nonlytic, homogeneous, biofluorescent method to measure cytotoxicity in cell culture after experimental manipulation. The assay system uses a proprietary asymmetric cyanine dye that is excluded from viable cells but preferentially stains the dead cell's DNA. […] Viable cells produce no appreciable increases in fluorescence. Therefore, the fluorescence signal produced by the binding interaction with dead cell DNA is proportional to cytotoxicity.
The mixture of Hek293 cell suspension and reagents were dispensed at 600cells/6 ul/well in 1536-well tissue culture treated black solid bottom plates using a Multidrop dispenser. After the assay plates were incubated at a 37 C/5% CO2 incubator for 5 hours, 23 nL of compounds dissolved in DMSO, positive and negative controls was transferred to the assay plate by a pintool work station. The plates were incubated at 37 C for 40 hours. The fluorescence intensity were measured at 0h, 8h, 16h, 24h, 32h and 40h time points using ViewLux plate reader during compound treatment.
Potency means the concentration at half of the fitted maximal effect.

SMILES | Potency
CCCCCCCCO | inactive
OCCOCCOCCOCCOCCO | inactive
COC(=O)CCCCC(=O)OC | inactive
Nc1cccc(N)n1 | inactive
Cc1ccccc1Cl | inactive
CN1CCCC1=O | inactive
CN=C(NC#N)NCCSCc1nc[nH]c1C | inactive
C1CCCNCC1 | inactive
O=C1C(N(CO)C(=O)NCO)N(CO)C(=O)N1CO (stereo not given) | inactive
O=C(NCC1CCCCN1)c1cc(OCC(F)(F)F)ccc1OCC(F)(F)F (stereo not given) | inactive
CC(COCC(C)OC(=O)c1ccccc1)OC(=O)c1ccccc1 (stereo not given) | inactive
CC(C=O)Cc1ccc(C(C)(C)C)cc1 (stereo not given) | inactive
CCn1cc(C(=O)O)c(=O)c2cc3c(cc21)OCO3 | inactive
O=[N+]([O-])c1ccccc1C(F)(F)F | inactive
Brc1ccc(Oc2ccc(Br)cc2)cc1 | inactive
CC(=O)OCc1ccc2c(c1)OCO2 | inactive
CCOC(=O)c1ccc(O)cc1 | inactive
C=CC(=O)NCOCCCC | inactive
CCc1cccc(CC)c1N | inactive
CC(=O)OC/C=C(\C)CCC=C(C)C | inactive

SMILES | Potency
CC1=CC(=O)CC(C)(C)C1 | 40 µM (active) and inactive
NC1CCCCC1N (stereo not given) | inactive
Oc1ccc(Cc2ccccc2O)cc1 | inactive
CC(=O)OC(C)(C)C1CC=C(C)CC1 (stereo not given) | inactive
O=c1n(CCCN2CCN(c3cccc(Cl)c3)CC2)nc2ccccn12 | inactive
CC(=O)Nc1ccc(CC(=O)O)cc1 | inactive
CO[Si](CCCNCCN)(OC)OC | inactive
CC(C)=CCC/C(C)=C/C=O | inactive
COC(=O)OC | inactive
C=C1C[C@]23C[C@@]1(O)CC[C@H]2[C@@]12C=C[C@H](O)[C@@](C)(C(=O)O1)[C@H]2[C@@H]3C(=O)O | inactive
CCCOC(=O)NCCCN(C)C | inactive
O=C1O[C@H]([C@H](O)CO)C(O)=C1O | inactive
Cc1cc(C)cc(O)c1 | inactive
Cc1cccc(C)c1[N+](=O)[O-] | inactive
OCC(O)CS (stereo not given) | inactive
CC(=O)OC[C@H]1O[C@@](COC(C)=O)(O[C@H]2O[C@H](COC(C)=O)[C@@H](OC(C)=O)[C@H](OC(C)=O)[C@H]2OC(C)=O)[C@@H](OC(C)=O)[C@@H]1OC(C)=O | inactive
CCCCC(CC)COC(=O)c1ccc(C(=O)OCC(CC)CCCC)cc1 (stereo not given) | inactive
O=[N+]([O-])c1cc(C(F)(F)F)ccc1Cl | inactive
CCCCCCCCCCCCCC(=O)O | inactive
CC1(C)C(=O)N(Cl)C(=O)N1Cl | inactive
